From PubChem BioAssay AID1986 (Sanford-Burnham Center for Chemical Genomics, 2009) come the findings set out here.

This assay can be described thus: inhibitors of HIV fusion peptide binding, primary screen, biochemical, uHTS, fluorescence dequenching (AID 1986). Conditions: cell-free peptide binding, 30 min, stronger effect = higher value.
The mark [1] stands for this setting: measured here: repeat confirmation average inhibition, at 18.6 µM.

About 890 (0.31%) of roughly 290,000 compounds were called active. No stated cut-off is given here; in the data, active means inhibition mostly above about 52% (no sharp cut-off); inactive means mostly below about 76%. The sample as a whole holds a higher share of actives than the screen did.

Broadly, the inhibition is the relative decrease from the control value, in per cent. Regarding `CCOC(=O)/C(=N\Nc1cccc(C(F)(F)F)c1)N1CCOCC1`, the inhibition (at 20 µM) was -4.2% (inactive).

In the case of `CC(=O)CC(c1ccc([N+](=O)[O-])cc1)c1c(O)c2ccccc2oc1=O` (stereo unspecified), the inhibition (at 20 µM) is 3.8% (inactive).

Regarding `O=C(O)c1ccccc1NS(=O)(=O)c1cccc(C(F)(F)F)c1`, the inhibition (at 20 µM) was 7.8% (inactive).

As for `Cc1ccc(N2NC(=O)/C(=C/c3ccc(-c4ccc(Cl)c(C(=O)O)c4)o3)C2=O)cc1`, the inhibition (at 20 µM) was 29.4% (inactive).

For `O=c1c(Cl)c2oc3ccccc3nc-2c2ccccc12`, where the note is “at 20 µM”, the inhibition is 50.8% (active).

In the case of `O=C1/C(=C\c2ccc(Br)o2)Cc2ccccc21`, the inhibition (at 20 µM) was 21.7% (inactive).

Take `CCOC(=O)C1=C(O)/C(=C/c2cc(OC)c(O)c(OC)c2)SC1=Nc1ccc(OC)cc1`: for the setting “at 20 µM”, the inhibition was 32.3% (inactive).

On to `Cc1c(O)c2c3c(cccc3c1O)C(=O)N(c1ccccc1)C2=O`, for which the inhibition by setting is: (at 20 µM) 57.9% (active); under setting [1], 55.3%.

With `CC1=CN2C(=N)/C(=C/c3ccco3)C(=O)N=C2S1`, the inhibition (at 20 µM) was 7.9% (inactive).

As to `Cc1cc(-n2c(C)cc(C(=O)CSc3ccc4c(c3)OCCO4)c2C)no1`, the inhibition (at 20 µM) is 2.6% (inactive).

As for `N=C1/C(=C\c2ccc(SCc3ccco3)o2)C(=O)N=C2SC=NN12`, the inhibition is, setting by setting: (at 20 µM) 100% (inactive); under setting [1], 7.1%.

In the case of `O=C(O)CC(C(=O)O)N1C(=O)/C(=C/C=C/c2ccco2)SC1=S` (stereo unspecified), the inhibition was 65.6% (inactive) (at 20 µM) and 23.1% under setting [1].

Regarding `CN(C)c1ccc(O)c2c1CC1CC3[C@@H](N(C)C)C(=O)C(C(N)=O)=C(O)[C@]3(O)C(=O)C1=C2O` (stereo partly specified), the inhibition was 54% (inactive) (at 20 µM) and 4.9% under setting [1].

For the compound `Cc1ccc(C(=O)Nc2ccc(Oc3ccc(C(=O)O)c(C(=O)O)c3)cc2)cc1C`, the inhibition (at 20 µM) is 17.4% (inactive).

Turning to `Cc1cc(-n2nc3ccccc3n2)c(O)c([N+](=O)[O-])c1`, the inhibition (at 20 µM) was 0.3% (inactive).

`COc1ccc(NC(=S)NC(NC(=O)CCl)C(Cl)(Cl)Cl)c([N+](=O)[O-])c1` (stereo unspecified): the inhibition (at 20 µM) is 7.2% (inactive).

As to `O=C(O)Cn1c2c(c3ccccc31)CSc1ccc(Cl)cc1-2`, the inhibition (at 20 µM) was 54.6% (active).

As for `O=C(Nc1cccc(O)c1)c1ccc([N+](=O)[O-])cc1Cl`, the inhibition (at 20 µM) is 0.3% (inactive).

As to `CCOC(=O)COc1ccc(/C=C2/SC(=Nc3ccccc3)N(Cc3cccnc3)C2=O)cc1OC`, the inhibition (at 20 µM) is -2.8% (inactive).

As to `COc1ccc(/C=C2\SC(=S)N(C(Cc3ccccc3)C(=O)O)C2=O)cc1` (stereo unspecified), the inhibition (at 20 µM) was 38.4% (inactive).

`COc1ccc(/C=C2/N=C(c3cccs3)OC2=O)cc1OC(C)C`: the inhibition runs as follows: (at 20 µM) 106% (active); under setting [1], 100%.

As to `NC1=CC(=O)c2cccc3cccc1c23`, the inhibition was 64% (active) (at 20 µM) and 63.9% under setting [1].

With `CCCCNC(=O)Oc1cc(CCl)on1`, the inhibition (at 20 µM) was 0.1% (inactive).

For `Cc1cc(N2CCOCC2)n2nc(C(F)(F)F)c(-c3ccccc3)c2n1`, under “at 20 µM”, the inhibition is 0.1% (inactive).

Consider `Cc1cc(/C=C2\SC(=S)N(Cc3ccco3)C2=O)c(C)n1-c1ccccc1`, for which, for the setting “at 20 µM”, the inhibition was 43.7% (inactive).

For the compound `Cc1oc(-c2cc(F)ccc2F)nc1CN1CCN(C)C(=O)[C@@H]1C`, under “at 20 µM”, the inhibition was 1.3% (inactive).

With `N#Cc1c(C(F)(F)F)cc(-c2ccccc2)nc1SCc1nc(N)nc(N2CCOCC2)n1`, the inhibition (at 20 µM) is 66.7% (active).

`Cc1cccn2c(=O)c3cc(C(=O)NCc4cccnc4)c(=N)n(C)c3nc12`: where the note is “at 20 µM”, the inhibition was -1.4% (inactive).

For `COc1ccc2sc(C)[n+](C)c2c1`, under “at 20 µM”, the inhibition was -2.6% (inactive).

Take `CCn1c(SCC(=O)Nc2cc(C)on2)nnc1-c1ccc(S(=O)(=O)N2CCN(C)CC2)cc1`: the inhibition (at 20 µM) was -2.9% (inactive).

As to `CCN1CCN(c2c(/C=C3\SC(=S)N(Cc4ccco4)C3=O)c(C)c(C#N)c(=O)n2C)CC1`, the inhibition reads like this: (at 20 µM) 89.4% (active); under setting [1], 167%.

Regarding `O=C1c2ccccc2-c2onc3c(N4CCN(CCO)CC4)cc(N4CCN(C(=O)c5ccco5)CC4)c1c23`, under “at 20 µM”, the inhibition is 5.9% (inactive).

For the compound `O=C(O)CC(C(=O)O)N1C(=O)/C(=C/c2ccc(-c3nc4ccccc4s3)o2)SC1=S` (stereo unspecified), the inhibition runs as follows: (at 20 µM) 99% (active); under setting [1], 66.9%.

`CCN1C(=O)c2cccc3c(S(=O)(=O)Nc4ccncc4)ccc1c23`: the inhibition (at 20 µM) is 3.5% (inactive).

Consider `O=C(N/N=C/c1sc2ccccc2c1O)c1cccc2ccccc12`, for which, for the setting “at 20 µM”, the inhibition was 34.1% (inactive).

In the case of `O=C(CC1Sc2ccccc2NC1=O)NCc1cccc(Cl)c1` (stereo unspecified), the inhibition (at 20 µM) was 1% (inactive).

Consider `CC1=CSC2=NC(=O)/C(=C\c3cccn3-c3ccccc3)C(=N)N12`, for which, where the note is “at 20 µM”, the inhibition was 8.7% (inactive).

`O=C1NC(=O)/C(=C\c2ccccc2OCc2ccccc2)S1`: the inhibition (at 20 µM) was 47.5% (inactive).

`CCOC(=O)c1c(-c2ccccc2)csc1NC(=O)/C(C#N)=C/c1ccc(OC)c(OC)c1`: the inhibition (at 20 µM) is 24.6% (inactive).

With `Cc1ccc(/C=N/N=C/c2ccc(C)cc2)cc1`, the inhibition (at 20 µM) was 0.6% (inactive).

Take `CCOC(=O)C1Nc2ccc(Br)cc2C2C=CCC12` (stereo unspecified): under “at 20 µM”, the inhibition is 34.6% (inactive).

Take `Cc1[nH]n(-c2ncc(-c3ccccc3)s2)c(=O)c1C(c1ccc(Br)cc1)C(C#N)C#N` (stereo unspecified): the inhibition reads like this: (at 20 µM) 57.3% (inactive); under setting [1], 40.9%.
